From PubChem
Rows were chosen to be rich in hits. Some 5.7% of all compounds tested hit in one or more screens of this group.
GLP1R ag – qHTS of GLP-1 Receptor Agonists | Glucagon-like peptide 1 receptor (Homo sapiens), P43220 | actives 0.007% (n = 380,000) | AID 624172, 2012 | HEK293 GLP-1R CRE-luciferase, luminescence, 4-6 h; cells express a hypersensitive GLP-1R form | Potency, µM (highest dose often 45.6 µM), hits mostly activators
Target sequence (P43220 whole entry, looked up): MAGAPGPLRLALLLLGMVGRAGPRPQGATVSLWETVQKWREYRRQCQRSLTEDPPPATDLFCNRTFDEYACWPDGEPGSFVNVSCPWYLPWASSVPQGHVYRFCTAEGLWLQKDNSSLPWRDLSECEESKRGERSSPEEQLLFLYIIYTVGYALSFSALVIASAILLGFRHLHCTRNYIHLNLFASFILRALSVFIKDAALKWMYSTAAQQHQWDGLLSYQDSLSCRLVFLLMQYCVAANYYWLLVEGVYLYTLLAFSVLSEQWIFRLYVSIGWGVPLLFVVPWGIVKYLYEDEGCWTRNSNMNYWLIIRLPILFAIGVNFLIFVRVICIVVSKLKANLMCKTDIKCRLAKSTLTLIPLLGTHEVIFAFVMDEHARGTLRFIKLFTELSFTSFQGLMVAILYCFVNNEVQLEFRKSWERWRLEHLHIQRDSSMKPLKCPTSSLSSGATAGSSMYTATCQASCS
ClpP mod – qHTS Assay for Activators of ClpP. purified B. subtilis ClpP, FRET peptide cleavage, 20 min. AID 651965, 2013. actives 1.9% (n = 340,000). Potency, µM (titrated, usually from 57.5 µM). ATP-dependent Clp protease proteolytic subunit (Bacillus subtilis (strain 168)), P80244; active means well fitted falling curve with a large enough effect; inconclusive means small, poorly fitted or top-dose-only effect; inactive means no such curve, though single readings can be large or run the other way; further: the source files actives as falling curves though it sought activators and does not explain the sign; nearly all actives have a fitted effect of over 65% in size
Target sequence (P80244 whole entry, looked up): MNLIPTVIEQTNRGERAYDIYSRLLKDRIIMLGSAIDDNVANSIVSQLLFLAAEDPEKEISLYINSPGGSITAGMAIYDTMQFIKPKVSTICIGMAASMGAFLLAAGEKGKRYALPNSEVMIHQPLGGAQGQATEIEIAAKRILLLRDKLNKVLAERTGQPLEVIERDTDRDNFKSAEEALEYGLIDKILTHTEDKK
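Buffer: 100 mM Tris/HCl pH8, 100 mM KCl, 0.05% low protease BSA, 2.5% glycerol, 0.01% Tween-20. ClpP 10 microg/mL final; 20 min RT; delta FRET normalized to ADEP and DMSO controls.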
HEK293 tox – qHTS of GLP-1 Receptor Inverse Agonists: Cytotox Screen; Potency, µM (titrated, usually from 38.3 µM), actives largely listed as inhibitors; AID 624418, 2012; HEK293 cAMP-luciferase reporter cells, luminescence, 24 h; actives 0.13% (n = 410,000);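 further: loss of luciferase light is scored as toxicity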
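Compound-treated cells are incubated 24 hr at 37 deg C under 5% CO2 after a 12 hour attachment period, then luciferase detection reagent is added and luminescence is measured following 12 min at room temperature; lowered signal indicates toxicity.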
D3 ag – qHTS of D3 Dopamine Receptor Agonist: qHTS | D(3) dopamine receptor (Homo sapiens), P35462 | D3R DiscoveRx beta-arrestin cells, luminescence, 90 min | max activation, % | actives 0.58% (n = 410,000); in the data active means max activation above about 30%
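Cells at 1500/well, incubated overnight, then treated with pinned compounds (dopamine as control) for 90 min at 37 degrees C. DiscoveRx reagent added for 30 - 60 minutes at room temperature; luminescence read.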
D3 antag – qHTS of D3 Dopamine Receptor Antagonist: qHTS; D3R cells, DiscoveRx beta-arrestin luminescence, antagonist mode; active compounds read low; max response, negative = inhibition, %; actives 2.5% (n = 360,000); AID 652054, 2013; in the data active means max response below about -50%; inconclusive means no clear call, values can overlap the other calls
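Cells plated overnight at 1500 cells/well, then exposed to library compounds with dopamine controls for 90 minutes at 37 degrees C. DiscoveRx reagent added for 30–60 minutes at room temperature; luminescence read, quantitative HTS format.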
GLP1R inv ag – qHTS of GLP-1 Receptor Inverse Agonists (Inhibition Mode); HEK293 GLP-1R CRE-luciferase, luminescence, 24 h; GLP-1R form is constitutively active; Potency, µM (highest dose often 38.3 µM), usual class: inhibitors; actives 1.6% (n = 410,000); further: nearly all actives have a fitted effect of over 55% in size
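Using stably transfected HEK293 (constitutively active GLP-1R, cAMP-luciferase reporter), compounds were incubated 24 hr and luciferase measured by luminescence.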
Large screens that a line does not name were inactive; ! = not active in a repeat. Unless noted, the call rests on the fitted dose curve; in most records, active means well fitted curve in the direction sought with a large enough effect; inconclusive means small, poorly fitted or top-dose-only effect, or another doubt; inactive means no such curve, though single readings can be large; an effect the other way counts as inactive or inconclusive.

COc1ccc(CNC(=O)c2cccn2-c2nnc(N3CCCCC3)s2)c(OC)c1	ClpP mod inconclusive (no result: GLP1R ag, D3 antag)
COC(=O)c1cnc2c(C(F)(F)F)cccc2c1OC	ClpP mod 15.8µM
COc1cnc(-c2ccccc2)nc1Oc1cccc(C)c1C	GLP1R inv ag 11µM
CCn1c(=O)n(CC)c2cc(N3CCCCC3)c(NC(=O)Nc3cc(Cl)ccc3OC)cc21	ClpP mod 28.2µM (no result: GLP1R ag, D3 antag)
CCOc1ccccc1NC(=O)CN1CCC(C(=O)c2ccc(F)cc2)CC1	D3 antag inconclusive, GLP1R inv ag inconclusive (no result: ClpP mod)
CCCNc1nc(OCC(F)(F)F)nc(OCC(F)(F)F)n1	none
Cc1ccc(-c2nnc(CSc3nnc(COc4ccccc4)n3-c3ccc(C)cc3)o2)cc1	none
Nc1cccc2[nH]c(=O)c3ccccc3c12	ClpP mod 28µM
Nc1c(CC(=O)O)cccc1C(=O)c1ccccc1	D3 ag 42! (no result: ClpP mod, HEK293 tox, D3 antag, GLP1R inv ag)
COc1ccc(N2CCN(c3oc(COc4ccccc4)nc3C#N)CC2)cc1	GLP1R inv ag 2.8µM
O=C(Nc1ccc2ccccc2c1)C(C1CC1)n1c(=O)c(-c2cc3ccccc3[nH]2)nc2ccccc21 (stereo not drawn)	GLP1R inv ag 5µM (no result: GLP1R ag)
Cc1cccc(C)c1NC(=O)NC1(C(=O)N2CCN3CCCC3C2)CCCCC1 (stereo not drawn)	none (no result: ClpP mod)
COc1ccc(NS(=O)(=O)c2ccc3c(c2)CCN3C(=O)CCC(=O)O)cc1Cl	none (no result: GLP1R ag, D3 antag)
FC(F)(F)c1ccc(Sc2nnc(-c3cccs3)n2CC2CCCO2)nc1 (stereo not drawn)	none
CC(Oc1ccc(Br)cc1)C(=O)NC1CCN(Cc2ccccc2)CC1 (stereo not drawn)	HEK293 tox inconclusive, D3 antag -75, GLP1R inv ag inconclusive
CC(C)NC(=O)C1(C)CCN1C(=O)c1cccn1C (stereo not drawn)	none
CC(CN1CCN(c2ccccc2)CC1)c1ccccc1 (stereo not drawn)	D3 antag -64
CC1CC2C3CCC4=CC(=O)C=CC4(C)[C@@]3(F)C(O)CC2(C)[C@@]1(O)C(=O)CCl (stereo partly drawn)	none (no result: ClpP mod, HEK293 tox, D3 ag, D3 antag, GLP1R inv ag)
COc1ccc(C(CCN2CCOCC2)c2c(O)cc(OC)cc2OC)cc1 (stereo not drawn)	none
CC(=O)c1cccc(NC(=S)NCc2ccco2)c1	none
Cc1onc(-c2ccccc2Cl)c1C(=O)Nc1nnc(-c2ccc(Br)cc2)s1	GLP1R inv ag 10µM
COc1cccc(CCNC(=O)c2cnc3sc(N4CCCC4)nn3c2=O)c1	none (no result: GLP1R ag, D3 antag)
COc1cccc(CNS(=O)(=O)c2cnc(N)nc2)c1	none (no result: GLP1R ag, D3 antag)
CCS(=O)(=O)c1ccc(OC)c(N=Nc2ccc(O)c3ncccc23)c1	none (no result: ClpP mod)
COc1ccc(N=c2oc3cc(O)ccc3cc2C(=O)NCC2CCCO2)cc1 (stereo not drawn)	none
O=C(CN(C(=O)CCC(=O)Nc1ccccn1)c1ccc(F)cc1)NCc1ccc(F)cc1	D3 antag -93.7 (no result: ClpP mod)
CCOC(=O)C1=C(CNCCOc2ccc(OC)cc2)NC(=O)NC1c1ccc2c(c1)OCO2 (stereo not drawn)	none
Cc1nc2c(sc3nc(N4CCOCC4)c4c(c32)CC(C)(C)OC4)c(-c2ccc(Cl)cc2)c1C(=O)O	GLP1R inv ag 4.5µM
Clc1nc(NCc2cccs2)c2[nH]cnc2n1	none (no result: GLP1R ag, HEK293 tox, D3 ag, D3 antag, GLP1R inv ag)
CC(=O)OC(COc1ccccc1)Cn1cnc2cc(C)c(C)cc21 (stereo not drawn)	D3 antag -59
CC1(C(=O)NCc2ccccc2)CN(S(C)(=O)=O)CC(=O)N1Cc1cccc(C(F)(F)F)c1 (stereo not drawn)	D3 antag inconclusive (no result: GLP1R ag)
C[C@]12CC[C@H]3[C@@H](CCC4=CC(=O)CC[C@@]43C)[C@@H]1CC[C@@H]2C(=O)CO	D3 antag -88
CCN(CC)C(=O)Nc1ccc(C(=O)OC)cc1	D3 antag -69
Cc1c(C(=O)N(C)C)sc2c1c(=O)n(-c1ccc(Cl)c(Cl)c1)c(=O)n2CC(=O)N1CCCCC1C (stereo not drawn)	none (no result: GLP1R ag, D3 antag)
Cc1ccc(-n2ncc3c(NCCCn4ccnc4)ncnc32)cc1	GLP1R inv ag inconclusive (no result: GLP1R ag, D3 antag)
O=C(NC1CCS(=O)(=O)C1)c1ccc(-c2ccc(Br)cc2)o1 (stereo not drawn)	ClpP mod 15.8µM
CCCCC[C@H]1CN(CCc2ccccc2)C(=O)[C@@H]1CC(=O)NCc1ccc(OC)cc1	GLP1R inv ag inconclusive
COc1ccc(CN2CC[C@H]3C=CC[C@@H](C(=O)NCc4cccnc4)[C@H]3C2=O)cc1OC	none (no result: GLP1R ag, HEK293 tox, D3 ag, D3 antag, GLP1R inv ag)
Cn1c(CCN2CCCCC2)nc2cc(NS(=O)(=O)c3ccc(Cl)cc3)ccc21	D3 antag -72.5
COc1ccccc1N1CCN(C(c2ccccc2)c2nnnn2CCc2ccccc2)CC1 (stereo not drawn)	GLP1R inv ag 11µM
C[C@H](NC(=O)c1nc[nH]c1C(=O)N[C@@H](Cc1ccccc1)C(=O)OC(C)(C)C)c1ccccc1	D3 antag -58, GLP1R inv ag inconclusive
CC(Sc1nnc(CN2CCCC2)n1Cc1ccccc1)C(=O)Nc1ccc(F)c(F)c1F (stereo not drawn)	GLP1R inv ag 5.01µM
CC1CCN(CCCCOc2ccccc2F)CC1	D3 antag -82 (no result: ClpP mod)
COc1ccc(Cl)cc1NC(=O)CN(C)S(=O)(=O)c1ccc2c(c1)CCCN2C(C)=O	none (no result: GLP1R ag, D3 antag)
CC(C)[C@@H](NC(=O)OC(C)(C)C)c1cc(C(=O)c2c(-c3ccccc3)[nH]c3ccccc23)c(N)s1	GLP1R inv ag 7.1µM (no result: GLP1R ag)
CCc1[nH]nc2c1C1(CCOC1C)C(C#N)=C(N)O2 (stereo not drawn)	D3 antag -57.0
O=C(CCC1COc2ccccc2O1)Nc1ccc(Cl)cn1 (stereo not drawn)	HEK293 tox inconclusive, D3 antag -52, GLP1R inv ag inconclusive
Cc1ccc(CNC(=O)CCc2c(C)nc3c4c(C)cc(C)nc4nn3c2C)cc1	none (no result: GLP1R ag, D3 antag)
CCOC(=O)C1=C(CNCCc2ccc(Cl)cc2)NC(=O)NC1c1ccc2c(c1)OCO2 (stereo not drawn)	GLP1R inv ag 6.3µM
CCc1ccc(OCC(=O)N(Cc2ccc(OC)cc2)C2CCS(=O)(=O)C2)cc1 (stereo not drawn)	none (no result: GLP1R ag, D3 antag)
CCCn1c(=NC(=O)c2ccco2)c(C(=O)OCC)cc2c(=O)n3ccccc3nc21	ClpP mod 18µM
NC(=O)CC(NC(=O)Cc1cccc2ccccc12)c1ccc(N2CCC(N3CCCCC3)CC2)c([N+](=O)[O-])c1 (stereo not drawn)	none
